KB-V1 cytotox: kills drug-selected multidrug resistant KB-V1 cells; Potency, µM (highest dose often 46.1 µM), most hits filed as cytotoxic; AID 1347076; hit rate 3.4% among 400,000; KB-V1 MDR cells viability, CellTiter-Glo, 72 h; note: nearly all actives have a fitted effect of over 60% in size
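Readout: CellTiter-Glo luminescence, 10 min after addition. Cells: KB-V1 MDR subline, 72 h at 37 degrees C with compound. Analysis: corrected, normalized data fitted to concentration-effect curves.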
KB-3-1 tox: kills parental KB-3-1 adenocarcinoma cells. hit rate 1.4% among 400,000. Potency, µM (titrated, usually from 46.1 µM), actives largely listed as cytotoxic. KB-3-1 viability, CellTiter-Glo ATP luminescence, 72 h; note: nearly all actives have a fitted effect of over 60% in size
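Multi-concentration cytotoxicity screen in KB-3-1 cells grown in DMEM lacking phenol red with 10% FBS. After 72 h at 37 °C with compound, ATP-dependent luminescence was recorded.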
ALOX12 inh: inhibitors of human 12S-lipoxygenase ALOX12; P18054; purified 12hLO, xylenol orange hydroperoxide absorbance; Potency, µM (doses to about 108 µM), hits mostly inhibitors; hit rate 1.1% among 580,000; AID 1671190
Target sequence (P18054 whole entry, looked up): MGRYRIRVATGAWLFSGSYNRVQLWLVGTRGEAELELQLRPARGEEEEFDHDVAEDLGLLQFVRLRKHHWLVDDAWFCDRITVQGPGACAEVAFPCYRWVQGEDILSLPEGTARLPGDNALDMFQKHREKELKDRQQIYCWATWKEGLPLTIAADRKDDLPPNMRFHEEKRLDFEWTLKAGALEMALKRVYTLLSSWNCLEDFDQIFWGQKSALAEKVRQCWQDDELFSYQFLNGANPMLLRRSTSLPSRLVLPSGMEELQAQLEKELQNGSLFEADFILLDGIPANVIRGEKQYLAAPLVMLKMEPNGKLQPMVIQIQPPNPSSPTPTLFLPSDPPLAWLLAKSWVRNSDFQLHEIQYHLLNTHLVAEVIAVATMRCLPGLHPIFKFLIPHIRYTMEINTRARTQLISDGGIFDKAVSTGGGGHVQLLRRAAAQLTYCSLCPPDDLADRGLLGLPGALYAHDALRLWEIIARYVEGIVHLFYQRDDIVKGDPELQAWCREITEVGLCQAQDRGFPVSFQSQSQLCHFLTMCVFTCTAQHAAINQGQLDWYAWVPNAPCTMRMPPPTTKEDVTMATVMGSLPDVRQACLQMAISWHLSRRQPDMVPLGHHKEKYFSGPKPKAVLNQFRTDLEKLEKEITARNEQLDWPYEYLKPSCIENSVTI
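Purified human 12hLO at 150 nM in 25 mM Hepes, 0.01% Triton X-100, pH 7.0, preincubated 15 min at room temperature with compound. Reaction started with 40 uM arachidonic acid, 30 min at room temperature. Hydroperoxide measured by Fe-xylenol orange, 573/405 nm absorbance ratio.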
PINK1 expr mod: modulators of PINK1 expression | PINK1 immunofluorescence, high-content cytometry, 24 h | Potency, µM (top dose mostly 76.6 µM), hits mostly activators | hit rate 0.2% among 410,000; active = well fitted activation curve with a large enough effect; inconclusive = small, poorly fitted or top-dose-only effect; cell line not stated here; note: nearly all actives have a fitted effect of over 65% in size
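Measures PINK1 amount and localization on or inside mitochondria by immunofluorescence. Stable cells get compounds at 5 concentrations for 24 hours before fixation and staining; CCCP controls included.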
SW480 rerep: induces DNA re-replication in SW480 colon adenocarcinoma cells | hit rate 1.8% among 340,000 | Potency, µM (titrated, usually from 46.1 µM), usual class: activators | AID 624297 | SW480 DNA re-replication, Hoechst DNA content imaging, 48 h; note: nearly all actives have a fitted effect of over 55% in size
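SW480 cells exposed to compounds for 48 hr at 37 C, 5% CO2, then Hoechst-stained 40 min. Nuclear DNA content imaged by fluorescence scanning (405 nm excitation, 500-530 nm emission); re-replication scored as increased high-intensity nuclei.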
MCF10A rereplic: DNA re-replication induction in MCF 10a cells; Potency, µM (titrated, usually from 46.1 µM), usual class: activators; hit rate 2.9% among 350,000; MCF 10A DNA re-replication, Hoechst nuclear intensity, 48 h; AID 624296; note: nearly all actives have a fitted effect of over 50% in size
Numbers stand for hits; [ ] = remark or other dose. An excerpt weighted towards active compounds, which were near 5.8% of everything screened. Unless noted, calls come from the whole dose curve; as a rule, active = well fitted curve in the direction sought with a large enough effect; inconclusive = small, poorly fitted or top-dose-only effect, or another doubt; inactive = no such curve, though single readings can be large; an effect the other way counts as inactive or inconclusive.

Screening O=S(=O)(c1ccc(NC(=S)N/N=C/c2c3ccccc3cc3ccccc23)cc1)N1CCOCC1 returned KB-V1 cytotox inconclusive, KB-3-1 tox 3.7µM, ALOX12 inh inconclusive, PINK1 expr mod inconclusive, SW480 rerep 13µM and MCF10A rereplic inconclusive.
O=C(CSc1ccc2c(c1)OCCCO2)NCc1ccc2c(c1)OCO2 was read as ALOX12 inh inactive.
For CCN(CC)S(=O)(=O)c1ccc(C)c(NC(=S)N2CCN(Cc3ccc4c(c3)OCO4)CC2)c1 the results were KB-V1 cytotox inconclusive, KB-3-1 tox 23.1µM, ALOX12 inh inactive, PINK1 expr mod inactive, SW480 rerep inactive and MCF10A rereplic inconclusive.
COc1ccc(C(C)=O)cc1COC(=O)Cc1n[nH]c(=O)c2ccccc12 was read as KB-V1 cytotox 13µM, KB-3-1 tox inactive, ALOX12 inh inactive, PINK1 expr mod inconclusive, SW480 rerep inactive and MCF10A rereplic inactive.
For CC(S(=O)(=O)c1ccccc1)S(=O)(=O)c1ccccc1 the results were KB-V1 cytotox inactive, KB-3-1 tox inactive, ALOX12 inh inactive and PINK1 expr mod inactive.
`O=C(Nc1cccc(-c2cn3c(n2)SCC3)c1)c1ccc(Br)o1` gave KB-V1 cytotox inactive, KB-3-1 tox inactive, ALOX12 inh inactive, PINK1 expr mod inactive, SW480 rerep inactive and MCF10A rereplic inactive.
For CSCCC1NC2(C(=O)Nc3c2ccc(Cl)c3C)[C@@H]2C(=O)N(C3CCCC3)C(=O)[C@H]12 (some centres undefined) the results were KB-V1 cytotox 4.1µM, KB-3-1 tox inconclusive, ALOX12 inh inconclusive, PINK1 expr mod inactive, SW480 rerep inconclusive and MCF10A rereplic inactive.
Screening COc1ccc(-c2oc3ccc(-c4ccc(OC)nc4)cc3c2-c2ccc(OC)cc2)cc1 returned KB-V1 cytotox inactive, KB-3-1 tox inactive, ALOX12 inh inactive, PINK1 expr mod inactive, SW480 rerep inconclusive and MCF10A rereplic 6.5µM.
Clc1ccc2nc(-c3ccc(Br)s3)cn2c1 was read as KB-V1 cytotox 18.4µM, KB-3-1 tox inactive, ALOX12 inh inconclusive, PINK1 expr mod inactive, SW480 rerep inactive and MCF10A rereplic inactive.
CCCN1CCCCC12Cc1ccccc1CN([S+](C)(=O)[O-])C2 (centres undefined) was read as ALOX12 inh inactive[6.33 µM].
For COC(=O)c1ccc(-n2c(C)cc(C(=O)CSc3cccc[n+]3[O-])c2C)cc1 the results were KB-V1 cytotox inconclusive, KB-3-1 tox inactive, ALOX12 inh inactive, PINK1 expr mod inactive, SW480 rerep inactive and MCF10A rereplic 1.3µM.
`Cc1nc2ccccn2c(=O)c1CCN1CCC(C(=O)c2ccc(F)cc2)CC1` gave KB-V1 cytotox inactive, KB-3-1 tox inactive, ALOX12 inh inactive, PINK1 expr mod inactive, SW480 rerep inactive and MCF10A rereplic inactive.
Cc1ccc2c(C)c(C(=O)N3C[C@@H](NS(C)(=O)=O)[C@H](C(C)C)C3)oc2c1 was read as ALOX12 inh inactive.
Screening Cc1cc(C(=O)N/N=C/c2cc(Br)cc(Br)c2OC(=O)c2cccc(F)c2)n[nH]1 returned KB-V1 cytotox inconclusive, KB-3-1 tox inconclusive, ALOX12 inh inactive, PINK1 expr mod inactive, SW480 rerep 0.92µM and MCF10A rereplic 15µM.
O=C(c1ccccc1NS(=O)(=O)c1ccc2c(c1)OCCO2)N1CCOCC1 was read as KB-V1 cytotox inactive, KB-3-1 tox inactive, ALOX12 inh inactive, PINK1 expr mod inactive, SW480 rerep 11.6µM and MCF10A rereplic 6.51µM.
Screening O=C(NCC(c1cccs1)N1CCOCC1)c1ccccc1NS(=O)(=O)c1ccc(Cl)cc1 (centres undefined) returned KB-V1 cytotox 12µM, KB-3-1 tox inconclusive, ALOX12 inh inconclusive, PINK1 expr mod inactive, SW480 rerep inactive and MCF10A rereplic inconclusive.
`O=C(NCc1ccco1)c1cc2ccc(O)cc2oc1=O` gave KB-V1 cytotox inactive, KB-3-1 tox inconclusive, ALOX12 inh inactive, PINK1 expr mod inactive, SW480 rerep inconclusive and MCF10A rereplic 5.8µM.
Cc1ccnc(NC(=O)c2nc(-c3ccccc3)oc2C)c1 was read as ALOX12 inh inactive.
Screening CN[C@H]1CCc2cc(OC)c(OC)c(OC)c2-c2ccc(OC)c(=O)cc21 returned KB-V1 cytotox 1.16µM, KB-3-1 tox 0.0291µM, ALOX12 inh inactive, PINK1 expr mod inactive, SW480 rerep inconclusive and MCF10A rereplic inconclusive.
Screening Cc1ccc(C(=O)NC2CC2)cc1S(=O)(=O)N1CCCC1 returned ALOX12 inh inactive.
`COc1ccc(-c2cc(C(=O)N3CCN(c4ncccn4)CC3)c3ccccc3n2)cc1OC` gave KB-V1 cytotox inactive, KB-3-1 tox inactive, ALOX12 inh inconclusive, PINK1 expr mod inactive, SW480 rerep 8.2µM and MCF10A rereplic inactive.
For CC(NC(=O)CC1(C(=O)O)CCCCC1)c1ccc2c(c1)CCCC2 (centres undefined) the results were ALOX12 inh inactive.
For Cc1cnc(NC(=O)c2cc(S(=O)(=O)N(C)C)ccc2N2CCCC2)s1 the results were KB-V1 cytotox inconclusive, KB-3-1 tox 21µM, ALOX12 inh inactive, PINK1 expr mod inactive, SW480 rerep inconclusive and MCF10A rereplic 6.5µM.
Cc1nc(NCCC(C)C)sc1C(=O)NC1CC1 was read as ALOX12 inh inactive.
COc1ccc(-c2nc(-c3ccccc3)c(-c3ccc(O)cc3)[nH]2)cc1 was read as ALOX12 inh inconclusive and PINK1 expr mod inactive.
`Cc1ccc(S(=O)(=O)Nc2nc(-c3ccccc3)cs2)cc1` gave KB-V1 cytotox inactive, KB-3-1 tox inactive, ALOX12 inh inactive, PINK1 expr mod inactive, SW480 rerep inactive and MCF10A rereplic inactive.
C[n+]1c(/C=C/c2ccc(O)cc2)ccc2ccccc21 was read as KB-V1 cytotox inconclusive, KB-3-1 tox inconclusive, ALOX12 inh 35.5µM, PINK1 expr mod inactive, SW480 rerep inactive and MCF10A rereplic inactive.
For COCCn1cnnc1SC(C)C(=O)c1cccc(Cl)c1 (centres undefined) the results were ALOX12 inh inactive.
Screening COc1ccccc1NC(=S)NC(=O)c1c(-c2ccccc2Cl)noc1C returned KB-V1 cytotox inactive, KB-3-1 tox inactive, ALOX12 inh inconclusive, PINK1 expr mod inactive, SW480 rerep inactive and MCF10A rereplic inactive.

Assay outcomes from PubChem.
